# Reference: the supplement of paper PMC3334620
# Whole data set: some 33,000 sequences, median “E-score (-0.5 to 0.5)” near -0.035, cut for the highest 2% near 0.35. This excerpt belongs to a sample that is enriched for the highest values.
# Target: T1, Pdr3 (UniProt P33200)
# T1 sequence: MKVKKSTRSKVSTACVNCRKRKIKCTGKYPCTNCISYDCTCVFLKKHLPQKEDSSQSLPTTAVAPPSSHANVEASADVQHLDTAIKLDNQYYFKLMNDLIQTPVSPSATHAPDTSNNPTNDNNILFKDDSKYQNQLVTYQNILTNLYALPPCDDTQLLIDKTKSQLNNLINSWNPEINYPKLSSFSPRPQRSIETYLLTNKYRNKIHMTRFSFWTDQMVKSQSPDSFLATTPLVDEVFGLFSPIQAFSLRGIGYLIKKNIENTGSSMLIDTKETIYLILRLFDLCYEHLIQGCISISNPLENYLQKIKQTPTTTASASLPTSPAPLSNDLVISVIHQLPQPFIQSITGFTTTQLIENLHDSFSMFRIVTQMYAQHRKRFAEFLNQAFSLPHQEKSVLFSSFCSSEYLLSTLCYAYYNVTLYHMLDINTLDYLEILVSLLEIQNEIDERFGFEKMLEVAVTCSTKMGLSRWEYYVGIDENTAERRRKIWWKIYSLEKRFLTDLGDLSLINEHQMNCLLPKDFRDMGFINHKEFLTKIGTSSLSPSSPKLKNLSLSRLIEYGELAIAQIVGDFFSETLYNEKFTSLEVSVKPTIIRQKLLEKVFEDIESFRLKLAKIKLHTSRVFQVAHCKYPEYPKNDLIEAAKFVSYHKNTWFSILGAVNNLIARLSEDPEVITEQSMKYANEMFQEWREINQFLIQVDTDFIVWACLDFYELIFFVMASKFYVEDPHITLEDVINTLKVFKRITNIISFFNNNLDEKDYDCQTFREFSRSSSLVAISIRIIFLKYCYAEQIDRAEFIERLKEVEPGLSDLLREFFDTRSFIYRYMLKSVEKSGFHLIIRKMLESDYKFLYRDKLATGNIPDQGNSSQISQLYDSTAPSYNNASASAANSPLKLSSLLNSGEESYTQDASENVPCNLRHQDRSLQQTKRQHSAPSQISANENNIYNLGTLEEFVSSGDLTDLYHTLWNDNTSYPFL
# Assay: PBM E-score (8-mer binding enrichment) (E-score (-0.5 to 0.5)); higher = stronger / more preferred TF binding
# Conditions: protein concentration: 200 nM; construct: GST-full length
# Description: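 Universal 'all 10-mer' protein binding microarrays (Agilent AMADID 015681) probed with GST-tagged S. cerevisiae TFs (full-length or DBD) made by in vitro transcription/translation (PURExpress), about 100-200 nM. Bound TF was detected with fluorescent anti-GST. Each ungapped 8-mer (which stands for itself and its reverse complement) is scored by the PBM enrichment score (E-score), a modified Wilcoxon-Mann-Whitney statistic from -0.5 to +0.5, computed with the Universal PBM Analysis Suite. Scale: above 0.35 generally sequence-specific binding.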
row,Sequence,PBM E-score
1,ACGGACTC,0.205
2,AGTCTGAT,-0.133
3,ACAACTTC,0.167
4,GCGTGGAA,0.0102
5,TGCCGGAA,0.454
6,GCGGGATA,0.322
7,GGATTCCC,0.231
8,CGCCGGGA,0.382
9,TCCGGAGA,0.44
10,ATTCCCTA,0.0152
11,CAACCGGG,0.129
12,TCCTCGCA,-0.0258
13,CGGATCCA,0.413
14,AGCCGTAT,0.0899
15,ACGGATAT,0.305
16,CCTTGACA,-0.209
17,AACTGTAG,-0.124
18,AATTCCCC,0.203
19,TGCATAAA,-0.00866
20,CGGGGGAA,0.276
21,AACGGACG,0.241
22,ATCCGAAG,0.22
23,AAGGAACG,0.00917
24,CTCTTCCC,0.0704
25,AGTTGCCG,0.196

row,Sequence,PBM E-score
1,GTCACGGA,0.415
2,ACATTCCC,0.154
3,AGCCCGGG,0.383
4,CTCATTCA,-0.0959
5,CCGCGGCC,0.459
6,CATACCCC,0.0622
7,GGGAACCC,0.133
8,AATTCGGG,0.153
9,ACCGTTCC,0.364
10,ACCTTCCG,0.394
11,CCCGAAAA,0.191
12,CTGGGAAG,-0.176
13,GGAACCGA,0.406
14,AAAGCTCA,-0.213
15,AGTATTGC,-0.0115
16,ACAGTAAA,-0.0539
17,ATTTTCCG,0.432
18,TGGATACA,-0.189
19,CTACTTAC,-0.312
20,CGCGGACG,0.342
21,ATTCCGGA,0.481
22,CACCGCGG,0.452
23,ACTCCGCT,0.14
24,TCCCGAAA,0.206
25,AGATGGAG,-0.127

row,Sequence,PBM E-score
1,CGCGTCCG,0.272
2,GTCTCTTA,0.0669
3,AGGAACTA,0.0717
4,GCGGAAAC,0.415
5,AACCGGAG,0.326
6,GCTACCAC,-0.16
7,AAGGAACA,-0.129
8,ACGCGGAT,0.244
9,GGGCGGGA,0.35
10,CCATTCCG,0.425
11,CAATTCCG,0.435
12,CTGATAGA,-0.118
13,CAGGACCG,-0.0353
14,ATACGGAA,0.439
15,AGAAAATA,0.0181
16,AGGAATAG,-0.072
17,AATCCGTG,0.237
18,CTGTTCCC,0.0618
19,CACCCGAG,0.204
20,CATCCGGG,0.261
21,ATGGATCA,-0.0186
22,GACGTATC,-0.0675
23,TATCCGAA,0.307
24,GAATCACC,-0.027
25,CCCCCGCG,0.349

row,Sequence,PBM E-score
1,CACCATAA,-0.109
2,ATGGTCCG,0.387
3,CAGCGGCG,0.154
4,AGATCCGA,0.169
5,CACCTGCA,-0.142
6,ATATCGAT,0.104
7,CTTCCGGC,0.398
8,ATTATCCA,0.0658
9,CGGGACCG,0.373
10,AGCCAGCT,-0.164
11,CCCTGAAA,-0.0909
12,ATTATCCG,0.388
13,CGCAGAAG,-0.09
14,CCCGGCAC,0.154
15,TCCTACAA,0.00772
16,AGTTGCAC,-0.136
17,TATTCCGA,0.407
18,GCCACGTA,-0.208
19,CGGAACTA,0.473
20,AGAATGCG,0.0628
21,CTCTTTCC,0.141
22,ATGCTCAC,-0.048
23,GTCTCCAC,-0.208
24,ACCACGGA,0.377
25,TCAGAAGA,-0.178

row,Sequence,PBM E-score
1,GGTTCCAA,0.273
2,ACGTACGA,-0.133
3,GTCGCGAC,0.38
4,TTACGAAA,-0.0461
5,CTACAGCC,-0.129
6,AGCCCGAG,-0.044
7,TCCGGCGA,0.356
8,ATTACGGA,0.361
9,ACGCTACC,-0.183
10,CACTCATG,-0.257
11,ACATGAGG,-0.0733
12,CGGGGAAA,0.246
13,GGAAGACC,0.202
14,CCGGACTA,0.333
15,CACGGACC,0.378
16,CTACGGAA,0.407
17,CCGCCCGC,0.241
18,GAAAGCCC,0.201
19,CCGAGCCA,0.295
20,CCGAGCCG,0.359
21,GCGATTCC,0.34
22,ATCAGTCA,0.0413
23,ACGATCAG,-0.108
24,AGGGAAAC,-0.104
25,AAAGTTGA,-0.0975

row,Sequence,PBM E-score
1,CCGACGGC,0.237
2,AGAGGATG,0.0386
3,AGTTCAAG,0.0398
4,CGTAACAC,-0.0629
5,CGTATAGA,-0.231
6,ACGGAGCC,0.305
7,CTCATTCC,0.356
8,GCCGGAGC,0.236
9,TACTCAGA,-0.0418
10,CTGCCGGA,0.32
11,CGCAACTA,0.0897
12,GCCGGACC,0.303
13,CTAACGGC,-0.00464
14,ATGGCACG,0.117
15,GACGGACA,0.335
16,AGAACTCA,0.00923
17,CTCGTAGC,-0.167
18,GTCAGTAA,-0.145
19,AGTTTCCC,0.0499
20,CGCCTCAC,0.152
21,ACTGAGCG,-0.185
22,CCCGCAGG,0.142
23,CCCTAATA,-0.113
24,AAGCCCGT,-0.162
25,CTACTTGA,-0.238

row,Sequence,PBM E-score
1,GGGCGGTA,0.195
2,GGGTTTGA,-0.0398
3,GCCACGGA,0.415
4,ACCTGGCC,0.162
5,ATCTCCTA,-0.245
6,GGATCTCA,0.0621
7,CCACCCCG,0.165
8,CCTATCCC,0.188
9,TGGATCAA,-0.168
10,AATGAGGA,-0.177
11,GCGGCGCC,0.353
12,AATAGCGT,0.0358
13,ACGGTTAT,-0.0715
14,CTACCGGA,0.335
15,CGTTCCTA,-0.0878
16,ATCACGGA,0.391
17,CGGTACCG,0.362
18,GCCGTGAC,0.133
19,ACACCGGA,0.357
20,TCAACGGA,0.359
21,ACATTCCG,0.439
22,CGGGAACG,0.285
